Rows were chosen to be rich in hits. Some 19% of all compounds tested hit in one or more screens of this group.
TDP1 inh = TDP1 (human) enzyme inhibition; Q9NUW8; recombinant TDP1, AlphaScreen DNA substrate cleavage; Potency, µM (doses to about 130 µM), hits mostly inhibitors; hit rate 0.28% among 350,000; AID 485290; also: nearly all actives have a fitted effect of over 40% in size
Target sequence (Q9NUW8 whole entry, looked up): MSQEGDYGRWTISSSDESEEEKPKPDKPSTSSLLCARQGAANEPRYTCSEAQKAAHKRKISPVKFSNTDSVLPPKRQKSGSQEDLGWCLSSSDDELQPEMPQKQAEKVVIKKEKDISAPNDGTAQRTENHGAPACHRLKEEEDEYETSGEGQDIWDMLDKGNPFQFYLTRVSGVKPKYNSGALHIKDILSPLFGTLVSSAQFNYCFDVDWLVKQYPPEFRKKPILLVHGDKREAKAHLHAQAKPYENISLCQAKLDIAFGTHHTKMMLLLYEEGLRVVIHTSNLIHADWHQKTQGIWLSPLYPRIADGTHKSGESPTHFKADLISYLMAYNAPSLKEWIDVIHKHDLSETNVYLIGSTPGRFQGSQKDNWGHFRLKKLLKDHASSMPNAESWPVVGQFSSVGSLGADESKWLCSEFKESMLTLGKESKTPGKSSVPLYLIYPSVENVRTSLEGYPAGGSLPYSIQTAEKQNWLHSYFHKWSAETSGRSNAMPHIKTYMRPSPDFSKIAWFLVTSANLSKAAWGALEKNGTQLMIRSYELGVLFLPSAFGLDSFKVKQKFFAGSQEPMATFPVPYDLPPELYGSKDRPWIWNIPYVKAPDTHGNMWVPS
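Tdp1 1 nM final; 15 min RT w/ cpd; substrate 15 nM, 5 min; beads 10 ug/ml, 10 min; AlphaScreen read. Neg ctrl: no enzyme.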
TDP1 cell noCPT = qHTS for Inhibitors of human tyrosyl-DNA phosphodiesterase 1 (TDP1): qHTS in cells in absence of CPT; DT40 Tdp1-/- hTDP1 cells, no CPT, ATP luminescence, 48 h; Potency, µM (top dose mostly 46.2 µM), usual class: inhibitors; hit rate 15% among 420,000; AID 686978, 2013; also: nearly all actives have a fitted effect of over 55% in size
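Luminescent ATP content (CellTiter-Glo) served as the growth readout. Knockout chicken DT40 cells expressing human TDP1 were exposed to compounds without camptothecin for a minimum 48 hr at 37 °C.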
Giardia kill = kills Giardia lamblia | Giardia lamblia trophozoite viability | activity change, % at 7.66 µM, hits read low | hit rate 0.15% among 340,000 | AID 540267; in the data active = activity change below about -80%; inconclusive = between about -30% and that limit;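 also: parasites exposed to compound for two days anaerobically before the ATP read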
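Media and compound were dispensed first, then trophozoites at 100 cells/well; plates sat 48 hrs at 37 deg C without oxygen before ATP luminescence reagent was added and read after 15-30 min at room temperature.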
TDP1 cell CPT = growth inhibition of DT40 Tdp1-/-;hTDP1 cells with camptothecin (screen for TDP1 inhibitors); hit rate 12% among 420,000; AID 686979; chicken DT40 Tdp1-/-;hTDP1 cells + 20 nM CPT, ATP luminescence, 48 h; Potency, µM (top dose mostly 46.2 µM), hits mostly inhibitors; also: nearly all actives have a fitted effect of over 55% in size
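Chicken DT40 Tdp1-/- cells stably complemented with human TDP1 were seeded at 400 cells/well in medium containing 20 nM camptothecin, exposed to pin-transferred compounds, and grown at 37 °C for at least 48 hr. Viability was read as ATP luminescence.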
ELG1 repair inh = blocks ELG1-dependent DNA repair in HEK293T cells. hit rate 2.3% among 330,000. HEK293T ELG1-luciferase reporter, luminescence, 16 h; DNA damage induced by 5-fluorouridine. AID 504467. Potency, µM (top dose mostly 46.1 µM), hits mostly inhibitors; also: nearly all actives have a fitted effect of over 55% in size
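HEK293T cells expressing luciferase-tagged ELG1 (2,000/well) received 5-Fluorouridine plus compound or DMSO for 16 hr at 37 °C. Luciferase was read by ONE-Glo luminescence after 30 min at room temperature.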
IL-1B inflam inh = inflammasome signaling inhibition, IL-1 beta readout; THP-1 LPS/ATP IL-1B secretion, AlphaLISA, 16 h; active compounds read low; activity change, % at 57.5 µM; hit rate 4.7% among 360,000; AID 743279; in the data active = activity change below about -50%; inconclusive = mostly about -30% to -49%
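Secreted IL-1B measured by AlphaLISA bead assay after 16 h compound exposure of THP-1 cells; compounds (final up to 57.5 uM) added 1 h before LPS (250 ng/mL) and ATP (1.25 mM) stimulation; lower signal means less secretion.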
Numbers stand for hits; [ ] = remark or other dose. Unless noted, calls follow the shape of the dose curve; as a rule, active = well fitted curve in the direction sought with a large enough effect; inconclusive = small, poorly fitted or top-dose-only effect, or another doubt; inactive = no such curve, though single readings can be large; an effect the other way counts as inactive or inconclusive.

What do the screens show for `COc1ccc(C(=O)N(Cc2ccccc2)Cc2ccco2)c(O)c1`?
TDP1 inh: inactive

How did COc1cc2ccccc2cc1C(=O)Nc1nccs1 do in these assays?
TDP1 cell noCPT: inconclusive; Giardia kill: inactive; TDP1 cell CPT: 15µM; ELG1 repair inh: inconclusive; IL-1B inflam inh: inactive

Results for C=CCSc1n[nH]c(-c2ccc(OCCCC)cc2)n1 ?
TDP1 inh: inactive; TDP1 cell noCPT: inconclusive; Giardia kill: inactive; TDP1 cell CPT: inconclusive; ELG1 repair inh: inconclusive; IL-1B inflam inh: inactive

What do the screens show for `CC(=NNc1nc2ccccc2s1)c1ccncn1`?
TDP1 cell noCPT: 0.15µM; Giardia kill: inactive; TDP1 cell CPT: 0.1µM; IL-1B inflam inh: -94

What do the screens show for `O=C(NCc1ccc(Cl)cc1Cl)C1CCN(S(=O)(=O)c2ccc3c(c2)OCCCO3)CC1`?
TDP1 inh: inactive; TDP1 cell noCPT: inconclusive; Giardia kill: inactive; TDP1 cell CPT: 21µM; ELG1 repair inh: inconclusive; IL-1B inflam inh: inactive

Results for O=C(CCSCc1ccccc1F)NCCc1ccccc1 ?
TDP1 inh: inactive; TDP1 cell noCPT: inactive; Giardia kill: inactive; TDP1 cell CPT: inactive; ELG1 repair inh: inactive; IL-1B inflam inh: inactive

How did Fc1ccccc1N1CCN(c2nnc(C(F)(F)F)c3nnn(Cc4ccccc4)c23)CC1 do in these assays?
TDP1 inh: inactive; TDP1 cell noCPT: inconclusive; TDP1 cell CPT: inconclusive

How did O=c1c2ccccc2oc2ccc(NCCCN3CCOCC3)cc12 do in these assays?
TDP1 cell noCPT: inactive; Giardia kill: inactive; TDP1 cell CPT: inconclusive; ELG1 repair inh: inconclusive; IL-1B inflam inh: -53

How did CCOC(=O)Cn1c2[n+](c3ccccc31)CC(O)CS2 (stereo not given) do in these assays?
TDP1 inh: inactive; TDP1 cell noCPT: inactive; Giardia kill: inactive; TDP1 cell CPT: inactive; ELG1 repair inh: inactive; IL-1B inflam inh: inactive

Results for O=C(NCc1ccccc1)N1CCN(c2ccc(Cl)c(Cl)c2)CC1 ?
TDP1 inh: inactive; TDP1 cell noCPT: 5.8µM; Giardia kill: inactive; TDP1 cell CPT: 18µM; ELG1 repair inh: inactive; IL-1B inflam inh: inactive

How did COc1cc(CNc2ccc3[nH]c(=O)[nH]c3c2)cc(Cl)c1OCc1ccc(F)cc1 do in these assays?
TDP1 inh: inactive; TDP1 cell noCPT: 14.6µM; TDP1 cell CPT: 18.4µM

Results for CN(Cc1cccc(F)c1)C(=O)c1ccc(S(=O)(=O)N2CCCCCC2)cc1 ?
TDP1 inh: inactive; TDP1 cell noCPT: inconclusive; Giardia kill: inactive; TDP1 cell CPT: inconclusive; ELG1 repair inh: 20.6µM; IL-1B inflam inh: -66.1

How did COc1ccc2ccccc2c1/C=N/NC(=O)c1cccc(Br)c1 do in these assays?
TDP1 inh: inactive; TDP1 cell noCPT: inconclusive; Giardia kill: inactive; TDP1 cell CPT: inconclusive; ELG1 repair inh: inactive; IL-1B inflam inh: inactive

How did Cc1[nH]c(-c2ccco2)nc1C(=O)O do in these assays?
TDP1 inh: inactive; TDP1 cell noCPT: inactive; Giardia kill: inactive; TDP1 cell CPT: inactive; ELG1 repair inh: inactive; IL-1B inflam inh: inactive

Results for O=C1CC(c2ccccc2)c2c(n3ncnc3[nH]c2=O)N1 (stereo not given) ?
TDP1 inh: inactive; TDP1 cell noCPT: inactive; TDP1 cell CPT: inactive

Results for Cc1ccc(SCc2nc3ccccc3[nH]2)cc1 ?
TDP1 inh: inactive; TDP1 cell noCPT: inconclusive; Giardia kill: inactive; TDP1 cell CPT: inconclusive; ELG1 repair inh: inconclusive; IL-1B inflam inh: inactive

How did O=C(Nc1cccc(F)c1)NC1CC2CCCC(C1)N2C1CC1 (stereo not given) do in these assays?
TDP1 inh: inactive; TDP1 cell noCPT: inconclusive; Giardia kill: inactive; TDP1 cell CPT: inconclusive; ELG1 repair inh: inactive; IL-1B inflam inh: inactive

What do the screens show for `O=C(OCC(=O)N1CCN(C(=O)c2ccco2)CC1)c1ccccc1C(=O)c1ccccc1`?
TDP1 inh: inactive; TDP1 cell noCPT: inactive; Giardia kill: inactive; TDP1 cell CPT: inactive; ELG1 repair inh: inactive; IL-1B inflam inh: inactive

What do the screens show for `CCOc1ccc(-n2c(SCC(=O)O)nc3sc4c(c3c2=O)CCCC4)cc1`?
TDP1 inh: inactive; TDP1 cell noCPT: inactive; Giardia kill: inactive; TDP1 cell CPT: inactive; ELG1 repair inh: inactive; IL-1B inflam inh: inactive

How did Cn1c(C(=O)NCc2ccccn2)cc2c(=O)n(C)c3ccccc3c21 do in these assays?
TDP1 inh: inactive; TDP1 cell noCPT: inconclusive; Giardia kill: inactive; TDP1 cell CPT: 0.581µM; ELG1 repair inh: inactive; IL-1B inflam inh: inactive

What do the screens show for `C/C(=N\N1CCN(c2ccc(Cl)cc2)CC1)c1cccc([N+](=O)[O-])c1`?
TDP1 inh: inactive; TDP1 cell noCPT: inconclusive; Giardia kill: inactive; TDP1 cell CPT: inactive; ELG1 repair inh: inconclusive; IL-1B inflam inh: inactive

Results for CCCCCn1c(=O)[nH]c2cc(C(=O)N3CCN(c4cccc(C(F)(F)F)c4)CC3)ccc2c1=O ?
TDP1 inh: inactive; TDP1 cell noCPT: 7.3µM; TDP1 cell CPT: 10µM

How did CCOC(=O)C1(Cc2cccc(Cl)c2)CCCN(C(=O)c2cc(C(C)C)nn2C)C1 (stereo not given) do in these assays?
TDP1 inh: inactive; TDP1 cell noCPT: inconclusive; Giardia kill: inactive; TDP1 cell CPT: 15µM; ELG1 repair inh: inactive; IL-1B inflam inh: inconclusive

What do the screens show for `COc1ccccc1-c1nc(S(=O)(=O)c2ccc(Cl)cc2)c(N2CCCCCC2)o1`?
TDP1 cell noCPT: 16µM; TDP1 cell CPT: 16µM

What do the screens show for `COc1ccc(NC(=O)CN(C)C(=O)c2ccc(NS(=O)(=O)c3ccc(F)cc3)cc2)cc1`?
TDP1 cell noCPT: inactive; Giardia kill: inactive; TDP1 cell CPT: inactive; ELG1 repair inh: inactive; IL-1B inflam inh: inactive

What do the screens show for `COc1ccc([N+](=O)[O-])cc1NC(=O)C1CCCN1S(=O)(=O)c1cccs1` (stereo not given)?
TDP1 inh: inactive; TDP1 cell noCPT: inconclusive; Giardia kill: inactive; TDP1 cell CPT: inactive; ELG1 repair inh: inactive; IL-1B inflam inh: inactive

How did Cc1ccc2nc(Nc3nc(CSc4nc5ccccc5s4)cc(=O)[nH]3)nc(C)c2c1 do in these assays?
TDP1 inh: inactive; TDP1 cell noCPT: 14.6µM; Giardia kill: inactive; TDP1 cell CPT: 11.6µM; ELG1 repair inh: inconclusive; IL-1B inflam inh: inactive

Results for Cc1cccc(CN2CCC(CNC(=O)Nc3ccccc3F)CC2)c1 ?
TDP1 cell noCPT: inactive; Giardia kill: inactive; TDP1 cell CPT: inactive; IL-1B inflam inh: inactive

What do the screens show for `COc1ccc(N(C(=O)/C=C/C(=O)Nc2cc(C)on2)C(C(=O)NC2CCCC2)c2ccccc2C)cc1` (stereo not given)?
TDP1 inh: inactive; TDP1 cell noCPT: 21µM; Giardia kill: inactive; TDP1 cell CPT: inconclusive; ELG1 repair inh: inactive; IL-1B inflam inh: -87

How did CN(C)Cc1cc(C(F)(F)F)ccc1C(O)(c1ccccc1)c1ccccc1 do in these assays?
TDP1 cell noCPT: inconclusive; Giardia kill: inactive; TDP1 cell CPT: inconclusive; IL-1B inflam inh: -75.0

Results for COc1ccccc1-c1nnc(NC(=O)c2ccc(S(=O)(=O)N(C)C)cc2)o1 ?
TDP1 inh: inactive; TDP1 cell noCPT: 23µM; Giardia kill: inactive; TDP1 cell CPT: inconclusive; ELG1 repair inh: inconclusive; IL-1B inflam inh: inactive
